{"source": "the supplement of paper PMC10105736", "binders": {"B1": {"name": "dgt6 (protein)", "chain": "MDRTIIAPWKAEEKEQSEKLHRKLQGLALVHPLPDELRKLIAWDMFLKPNQVAFVHVMHYLFRLLDPAEFKRRFFWPITDKKSEANFRSSTVEYLKHLNEKHQLHWANIKSYLVVMPGGMRFINFLLEFVGFVIQELIKQREKSLGLEAGTPNVSAKVMARQNAVMKEYASSYVVNLEENTALLRDKTQKIRRLMADLSADMGVPEEQLADDGFLDEFEATAALGVERVITQPTERKFDLEASLCGLKEAIDLFQVKQAENNQSKEAVEKALRGMRVLFDCDAVTEGDFYDPLGASKMDALLNGFNRISGTIAEQLDANDHYNESNAFVTTDLQALRVELSQSEVQLNNLLKKLNEPSKKDKGSANASGSARVQTLQPATPRFESVISSKFVSTPPIRIDMGGGGGRNAPVRLALQDDFNGKQFDALSNSLLAPAPPRSARKLKALDQSTGIDLNGTLNRSKINDPMQMLRTIHKNTSKVKAAPQANLSSLGSKWKQMQASFGFDEAPVPGAAVISPQTSPTDPSDPFTPLSGSECTRIERIPRTSENNTSLIAKSAAVIKVLEVSRNVLNLSTSPSGRLDALVPHTESHQQDVAPRLQLNDRTINDSLQLDPDFNIENDKNAFNVSHKFDFDQIGGEDDLQNISDSVLKDIIF"}, "B2": {"name": "nos (protein)", "chain": "MSQHFTSIFENLRFVTIKRSTNAQQQQQQQQQQLQQQQQQLQQQKAQTQQQNSRKIKTQATPTLNGNGLLSGNPNGGGGDSSPSHEVDHPGGAQGAQAAGGLPSSSGTPLRHHKRASISTASPPIRERRGTNTSIVVELDGSGSGSGSGGGGVGVGQGAGCPPSGSCTASGKSSRELSPSPKNQQQPRKMSQDYRSRAGSFMHLDDEGRSLLMRKPMRLKNIEGRPEVYDTLHCKGREILSCSKATCTSSIMNIGNAAVEARKSDLILEHAKDFLEQYFTSIKRTSSTAHETRWKQVRQSIETTGHYQLTETELIYGAKLAWRNSSRCIGRIQWSKLQVFDCRYVTTTSGMFEAICNHIKYATNKGNLRSAITIFPQRTDAKHDYRIWNNQLISYAGYKQADGKIIGDPMNVEFTEVCTKLGWKSKGSEWDILPLVVSANGHDPDYFDYPPELILEVPLTHPKFEWFSDLGLRWYALPAVSSMLFDVGGIQFTATTFSGWYMSTEIGSRNLCDTNRRNMLETVALKMQLDTRTPTSLWKDKAVVEMNIAVLHSYQSRNVTIVDHHTASESFMKHFENESKLRNGCPADWIWIVPPLSGSITPVFHQEMALYYLKPSFEYQDPAWRTHVWKKGRGESKGKKPRRKFNFKQIARAVKFTSKLFGRALSKRIKATVLYATETGKSEQYAKQLCELLGHAFNAQIYCMSDYDISSIEHEALLIVVASTFGNGDPPENGELFSQELYAMRVQESSEHGLQDSSIGSSKSFMKASSRQEFMKLPLQQVKRIDRWDSLRGSTSDTFTEETFGPLSNVRFAVFALGSSAYPNFCAFGQYVDNILGELGGERLLRVAYGDEMCGQEQSFRKWAPEVFKLACETFCLDPEESLSDASLALQNDSLTVNTVRLVPSANKGSLDSSLSKYHNKKVHCCKAKAKPHNLTRLSEGAKTTMLLEICAPGLEYEPGDHVGIFPANRTELVDGLLNRLVGVDNPDEVLQLQLLKEKQTSNGIFKCWEPHDKIPPDTLRNLLARFFDLTTPPSRQLLTLLAGFCEDTADKERLELLVNDSSAYEDWRHWRLPHLLDVLEEFPSCRPPAPLLLAQLTPLQPRFYSISSSPRRVSDEIHLTVAIVKYRCEDGQGDERYGVCSNYLSGLRADDELFMFVRSALGFHLPSDRSRPIILIGPGTGIAPFRSFWQEFQVLSDLDPTAKLPKMWLFFGCRNRDVDLYAEEKAELQKDQILDRVFLALSREQAIPKTYVQDLIEQEFDSLYQLIVQERGHIYVCGDVTMAEHVYQTIRKCIAGKEQKSEAEVETFLLTLRDESRYHEDIFGITLRTAEIHTKSRATARIRMASQP"}, "B3": {"name": "Wdr24 (protein)", "chain": "MPDSVEDTSTISLRICLEGHANALALNKDNNQIALAGRSLLKVYSINSNGFTESCNMRGKNQNLSYSANDVAWSTLDSNLLATAATNGVVSVWDLSKFGRQKQLLVYNEHERTAHTVTFHSSEPNILISGSQDGTIKCFDIRSDKSINTYFCNSESVRDVKFSPHTQNIFSAVSENGTVQLWDMRKWDKCMVQFTAHYGPVYTCDWHPTRNWLATGSRDKQIKVWNMDGRPGLEHTIHTIAVVGRVKWRPERTYHIASCALVVDYSVHVWDIRRPYIPFASFNEHTNVTTGIAWQGSDSHCLLSISKDSTIYKHAFKDATRPALKANAQGASLGRFGDISFANKIKEYEPKTSGASNTKSSSFIRRKTNVAGSIQFHLDHSKMYKFMVNDTFSGYPLSESVSRPTQEHESFIGCARELVISGKKLSELCEHNAEVSKKYGKHNATTLWNFIKLFYGSNHFEPPFEHRSSFSNQKNPMNSRRATQVASDWPQQRTELGQDLNGNTPETAHEIDVANVDDDTLGSSGVEHPPTSSVILSETQIISEITFDNFELLRNGFIYVGPTECPKALAFPALHHDVQAARPQLDLKASDHEKSPPPHVPTVLKVSHVPPIPMWEPHKFVSDALMLMNDVGDVQTALTVLIALGEARKLLPIDDALVEHWFYTYVDQLHRYELWNEACEVINRSWLRSVQQLNQHSTAMHTNCGECGRPMGGKVGWYCDKCKSMQSAKCCVCGLIVRGVYAWCQGCSHGGHIEHLQKYFAKHSKCPKCGHLCAYS"}, "B4": {"name": "Lsm12a (protein)", "chain": "MAAAAASAVNAVNDCFSIGSTVVCTTCFNEEVEGEVLAFDHNTKMLILKCRSKSTEELSDIYAMNLSLCSNVQVIKECNGNFDDPQKLNLEQVKMRLRKTVERRQDYLKSKNADVSPEAQELYRAIAKQYGYNEVSWQGLNIQILNEVTISPPYRVDNVVSSSNNETSCNYIKRIIKQFFNTRPSPVPESGAAASTSSPSVSPTSSSLASGSPVPAN"}, "B5": {"name": "corto (protein)", "chain": "MTMAACYANYDMSSLSHGMSALSALQQQQQQQQQQHSQTQQQHHHQQQQQHMYHAAVAAHQQQLLQQQQQQQHHRHHHQPANTSSSSNSRHSHAAATQTQVAAAVANSRQQQQQQQQQQQQQQQQQTASSNSNAAPAPSPQKDYSIPLHVDCSVEYELPNQPKPPAGQRVEPLLMIHPCYFRKMESQRRSPFVNNMHATARAVSSSSLSSGAALGGGGSGAAVATAPSSSAARRGARAATSAQQQQQQQQRYQQQQQQLRQQHQQMSQMSQQAHYPQQQSSLVRQHQQQQQQQQQQQRASSNQSQRQSQSQSQSQSHAANSAAAAAAQASIAAAAAGQWDQLAALAARTALTPHHMLHPHSHYAAKGSGGGAGGGKRDAMISGSYGQTAVASGKLQQSQVQQQQPQQQQQHCLPPPPWDATSMLMDRSPMATVPSNYQAGPDTNPMRLYSATPTAGAASGGSASVGGGGAVSGAGATGAVNTATDKLSGKYRQYLRSQRMHPYAAAASLNLAAAAAAAGQTSFVPFSSAATAVAATPTFQHLPQISCYNV"}, "B6": {"name": "rl (protein)", "chain": "MEEFNSSGSVVNGTGSTEVPQSNAEVIRGQIFEVGPRYIKLAYIGEGAYGMVVSADDTLTNQRVAIKKISPFEHQTYCQRTLREITILTRFKHENIIDIRDILRVDSIDQMRDVYIVQCLMETDLYKLLKTQRLSNDHICYFLYQILRGLKYIHSANVLHRDLKPSNLLLNKTCDLKICDFGLARIADPEHDHTGFLTEYVATRWYRAPEIMLNSKGYTKSIDIWSVGCILAEMLSNRPIFPGKHYLDQLNHILGVLGSPSRDDLECIINEKARNYLESLPFKPNVPWAKLFPNADALALDLLGKMLTFNPHKRIPVEEALAHPYLEQYYDPGDEPVAEVPFRINMENDDISRDALKSLIFEETLKFKERQPDNAP"}, "B7": {"name": "cpb (protein)", "chain": "MSEMQMDCALDLMRRLPPQQIEKNLIDLIDLAPDLCEDLLSSVDQPLKIAKDKEHGKDYLLCDYNRDGDSYRSPWSNSYYPPLEDGQMPSERLRKLEIEANYAFDQYREMYYEGGVSSVYLWDLDHGFAAVILIKKAGDGSKMIRGCWDSIHVVEVQEKTTGRTAHYKLTSTAMLWLQTNKQGSGTMNLGGSLTRQQEQDANVSESSPHIANIGKMVEEMENKIRNTLNEIYFGKTKDIVNGLRSTQSLADQRQQAAMKQDLAAAILRRNVKPESN"}, "B8": {"name": "PrBP (protein)", "chain": "MGSDDQSAGDRIQKGFQINYMILRDADSGKIIWQENKDFSAPDQEHEARVPVKILDMRAVSREINFSTIESMENFRLDQKVLFKGRIMEEWFFEMGFVGANTTNTWQSTIEAAPESQMMPAKVLNGNVTIQTSFYDNETLITKSVVRLYYI"}, "B9": {"name": "Gs1 (protein)", "chain": "MALRVAGLFLKKELVAPATQQLRLLRTGNTTRSQFLANSPNTALDKSILQRYRNLETPANRVQATYLWIDGTGENIRLKDRVLDKVPSSVEDLPDWQYDGSSTYQAHGENSDTTLKPRAIYRDPFKPGKNDVIVLCDTYSADGKPTASNKRAAFQAAIDLISDQEPWFGIEQEYTLLDVDGRPFGWPENGFPAPQGPYYCGVGADRVYARDLVEAHVVACLYAGIDFAGTNAEVMPAQWEFQIGPAGIKACDDLWVSRYILQRIAEEYGVVVTFDPKPMEGQWNGAGAHTNFSTKEMRADGGIKAIEEAIEKLSKRHERHIKAYDPKEGKDNERRLVGRLETSSIDKFSWGVANRAVSVRVPRGVATAGKGYLEDRRPSSNCDPYAVCNAIVRTCLLNE"}, "B10": {"name": "abs (protein)", "chain": "MAHVKRYRRSSKSSEEGDLDNEDYVPYVPVKERKKQHMIKLGRIVQLVSETAQPKSSSENENEDDSQGAHDVETWGRKYNISLLDQHTELKKIAEAKKLSAVEKQLREEEKIMESIAQQKALMGVAELAKGIQYEQPIKTAWKPPRYIREMSEEEREAVRHELRILVEGETPSPPIRSFREMKFPKGILNGLAAKGIKNPTPIQVQGLPTVLAGRDLIGIAFTGSGKTLVFVLPVIMFALEQEYSLPFERNEGPYGLIICPSRELAKQTHEIIQHYSKHLQACGMPEIRSCLAMGGLPVSEALDVISRGVHIVVATPGRLMDMLDKKILTLDMCRYLCMDEADRMIDMGFEEDVRTIFSFFKGQRQTLLFSATMPKKIQNFARSALVKPVTINVGRAGAASMNVTQQVEYVKQEAKVVYLLDCLQKTAPPVLIFAEKKQDVDCIHEYLLLKGVEAVAIHGGKDQEERSRAVDAYRVGKKDVLVATDVASKGLDFPNVQHVINYDMPDDIENYVHRIGRTGRSNTKGLATTLINKTTEQSVLLDLKHLLIEGKQEVPDFLDELAPETEHQHLDLGDSHGCTYCGGLGHRITECPKLEAVQNKQASNIGRRDYLSNTAADY"}}, "assay_in_all_cases": "MAPPIT interaction score (arbitrary units); higher = stronger binary interaction signal, active = hit call of the paper", "key": {"dgt4": {"target": "dgt4", "settings": "MAPPIT configuration: N-N; pair source set: Lit-BM-16"}, "brat": {"target": "brat", "settings": "MAPPIT configuration: N-N; pair source set: Lit-BM-16"}, "cathD": {"target": "cathD", "settings": "MAPPIT configuration: N-N; pair source set: DPIM"}, "dimm": {"target": "dimm", "settings": "MAPPIT configuration: N-N; pair source set: DPIM"}, "corto": {"target": "corto", "settings": "pair source set: Lit-BM-16"}, "cic": {"target": "cic", "settings": "pair source set: Lit-BM-16"}, "rl": {"target": "rl", "settings": "MAPPIT configuration: N-N; pair source set: Curagen_high_conf"}, "cpa": {"target": "cpa", "settings": "MAPPIT configuration: N-N; pair source set: Lit-BM-16"}, "dnd": {"target": "dnd", "settings": "MAPPIT configuration: N-N; pair source set: screen_2"}, "cactin": {"target": "cactin", "settings": "MAPPIT configuration: N-N; pair source set: RRS"}, "bru3": {"target": "bru3", "settings": "MAPPIT configuration: N-N; pair source set: DPIM"}}, "note": "Values without a mark were called inactive.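 How the source made its calls: active = MAPPIT score above the 99th percentile of random reference set scores in the same batch; inactive = at or below it.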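 Further: HEK293T cells with Epo stimulation, STAT-responsive firefly luciferase reporter, fold induction versus unstimulated cells divided by the larger fold induction of two negative controls lacking either bait or prey.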"}
{"binder": "B1", "values": [{"measurement": "MAPPIT interaction score", "setting": "dgt4", "value": "4.71 (active)"}]}
{"binder": "B2", "values": [{"measurement": "MAPPIT interaction score", "setting": "brat", "value": -0.851}]}
{"binder": "B3", "values": [{"measurement": "MAPPIT interaction score", "setting": "cathD", "value": -0.0301}]}
{"binder": "B4", "values": [{"measurement": "MAPPIT interaction score", "setting": "dimm", "value": -0.17}]}
{"binder": "B5", "values": [{"measurement": "MAPPIT interaction score", "setting": "corto; MAPPIT configuration: N-C", "value": 0.538}, {"measurement": "MAPPIT interaction score", "setting": "corto; MAPPIT configuration: N-N", "value": 0.215}]}
{"binder": "B6", "values": [{"measurement": "MAPPIT interaction score", "setting": "cic; MAPPIT configuration: N-C", "value": 0.149}, {"measurement": "MAPPIT interaction score", "setting": "cic; MAPPIT configuration: N-N", "value": 0.776}, {"measurement": "MAPPIT interaction score", "setting": "rl", "value": 0.844}]}
{"binder": "B7", "values": [{"measurement": "MAPPIT interaction score", "setting": "cpa", "value": "3.35 (active)"}]}
{"binder": "B8", "values": [{"measurement": "MAPPIT interaction score", "setting": "dnd", "value": "4.87 (active)"}]}
{"binder": "B9", "values": [{"measurement": "MAPPIT interaction score", "setting": "cactin", "value": -0.185}]}
{"binder": "B10", "values": [{"measurement": "MAPPIT interaction score", "setting": "bru3", "value": -0.236}]}
